Shown are actives, neighbours in structure and some others; about 19% of the full set was active somewhere.
HT1080 IDH1KD tx – toxicity to HT-1080 IDH1 knockdown cells (counter line); HT-1080 IDH1 knockdown viability, ATP luminescence, 48 h; Potency, µM (series often up to 46.1 µM), for the others: at the highest dose activity, negative = toxicity, most hits filed as cytotoxic; 360,000 compounds, 2% hits; AID 686971;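 further: potency means the concentration at half of the fitted maximal effect; 0% = DMSO wells and -100% = cell-free medium wells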
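After a 2 h attachment period, IDH1KD HT-1080 cells took pin-transferred compound for 48 h at 37 °C; ATP-based luminescence after 10 min room-temperature reagent incubation reported viability.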
ELG1 DNA repair – inhibitors of ELG1-dependent DNA repair in HEK293T cells; AID 504467; 330,000 compounds, 2.3% hits; Potency, µM (titrated, usually from 46.1 µM), without a hit: top-dose activity change, negative = inhibition, hits mostly inhibitors; HEK293T ELG1-luciferase reporter, luminescence, 16 h; DNA damage induced by 5-fluorouridine; further: potency means the concentration at half of the fitted maximal effect; nearly all actives have a fitted effect of over 55% in size
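Step one: seed 2,000 cells per well. Step two: pin-transfer compound or DMSO alongside 5-fluorouridine. Step three: incubate 16 hr, 37 °C, 5% CO2. Step four: add ONE-Glo, wait 30 min, read luminescence.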
IL-1B inflam inh – inflammasome signaling inhibition, IL-1 beta readout | AID 743279 | activity change, % at 57.5 µM | THP-1 LPS/ATP IL-1B secretion, AlphaLISA, 16 h; hits give low values | 360,000 compounds, 4.7% hits; in the data active means activity change below about -50%; inconclusive means mostly about -30% to -49%
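THP-1 cells pretreated 1 hr with compounds (up to 57.5 uM final), then stimulated with LPS (250 ng/mL final) plus ATP (1.25 mM final); secreted IL-1B measured by AlphaLISA after 16 hr, decreased signal indicating inhibition.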
DT40 TDP1 CPT – DT40-hTDP1 cell growth loss with CPT. chicken DT40 Tdp1-/-;hTDP1 cells + 20 nM CPT, ATP luminescence, 48 h. Potency, µM (highest dose often 46.2 µM), inactives show at the top dose activity change, negative = growth inhibition, most hits filed as inhibitors. 420,000 compounds, 12% hits; further: potency means the concentration at half of the fitted maximal effect; nearly all actives have a fitted effect of over 55% in size
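Cell growth measured by CellTiter-Glo luminescence after a minimum 48 h, 37 C compound exposure with 20 nM CPT in Tdp1-knockout DT40 cells stably expressing hTDP1, seeded 400/well; qHTS titration format.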
HT1080-NT tox – kills 2HG-producing HT-1080-NT fibrosarcoma cells | AID 686970 | 360,000 compounds, 1.6% hits | Potency, µM (series often up to 46.1 µM), for inactives: at the highest dose activity, negative = less viability, hits mostly cytotoxic | HT-1080-NT fibrosarcoma viability, CellTiter-Glo ATP luminescence, 48 h;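 further: NT is the 2HG producing partner of a matched IDH1 knockdown line; potency means the concentration at half of the fitted maximal effect; 0% = DMSO-treated cells and -100% = media-only wells without cells; nearly all actives have a fitted effect of over 55% in size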
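HT-1080-NT fibrosarcoma cells (2HG-overproducing), 750 cells/well in RPMI with 5% FBS, dosed after 2 h and incubated 48 h at 37C. CellTiter-Glo luminescence normalized to DMSO and no-cell wells; concentration-response curves fitted and classed.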
TDP1 cell noCPT – qHTS for Inhibitors of human tyrosyl-DNA phosphodiesterase 1 (TDP1): qHTS in cells in absence of CPT | DT40 Tdp1-/- hTDP1 cells, no CPT, ATP luminescence, 48 h | Potency, µM (series often up to 46.2 µM), for the others: at the top dose activity change, negative = growth inhibition, actives largely listed as inhibitors | 420,000 compounds, 15% hits; further: potency means the concentration at half of the fitted maximal effect; nearly all actives have a fitted effect of over 55% in size
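Chicken DT40 Tdp1-/- cells complemented with human TDP1, screened without camptothecin (DMSO vehicle only), 400 cells/well. Compounds pin-transferred, cells incubated at 37 °C for at least 48 hr. Growth read as ATP-dependent luminescence (CellTiter-Glo, 30 min at RT).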
The depositor's hits bear a star; ? = inconclusive; nt = no result shown; ! = a repeat was not active; [ ] = remark or other dose. Unless noted, the call rests on the fitted dose curve; in most records, active means well fitted curve in the direction sought with a large enough effect; inconclusive means small, poorly fitted or top-dose-only effect, or another doubt; inactive means no such curve, though single readings can be large; an effect the other way counts as inactive or inconclusive. Unless noted, on the % scale 0 is the no-effect control and ±100 the full control effect.

SMILES | HT1080 IDH1KD tx | ELG1 DNA repair | IL-1B inflam inh | DT40 TDP1 CPT | HT1080-NT tox | TDP1 cell noCPT
CC(=O)N/N=C\c1ccccc1OC/C=C/c1ccccc1 | 12% | ? | 0 | 16µM* | 4% | ?
N=C(N)SCc1nc2ccccc2c(=O)n1-c1ccccc1Cl | 11% | ? | ? | 26µM* | 19% | 21µM*
O=C([C@@H]1CC=C[C@@H]2CCN(C3CC3)C(=O)[C@@H]21)N1CCN(c2ccccc2)CC1 | 4% | nt | 18 | -9% | -3% | 4%
COc1ccc(-c2onc(C)c2C)cc1S(=O)(=O)N1CCc2ccccc21 | nt | nt | nt | 16µM* | nt | ?
CC(CCC(=O)O)C1CCC2C3C(O)CC4CC(O)CCC4(C)C3CC(O)C12C (centres undefined) | -4% | -1% | 18 | -7% | 23% | -6%
COC(=O)c1ccc(Cn2c(SCc3ccccc3)nc3ccncc32)cc1 | nt | nt | nt | ? | nt | 21µM*
CCOC(=O)C1CCN(Cc2cc(C(C)C)c(O)c(C(C)C)c2)CC1 | -9% | 9% | -12 | 9.2µM* | 0% | 9.2µM*
O=C(CC(C(=O)O)c1cccc(Cl)c1Cl)c1ccccc1 (centres undefined) | 12% | 3% | 18 | -6% | 1% | -11%
Clc1cc2cccnc2c2ccccc12 | 11% | -4% | 15 | -2% | 8% | -3%
CCN1CC(CN(C)Cc2cn(-c3ccc(C)cc3)nc2-c2cccc(C)c2)CC1=O (centres undefined) | -14% | ? | -86* | ? | -24% | 15µM*
CC1=Nc2cc(C(=O)NCCc3ccc(Cl)cc3)ccc2Sc2ccc(C)cc21 | nt | nt | nt | 6.5µM* | nt | 6.5µM*
CCOc1ccc(CNC(=O)Cc2ccc(NC(=O)N3CCSc4ncccc43)cc2)cc1 | nt | nt | nt | 16µM* | nt | 16µM*
CCCCCCCCCCCCC/C=C/[C@@H](O)[C@@H](N)CO | -2% | ? | 9 | 9.2µM*! | ? | 12µM*!
CC(=O)c1ccc(OCCCC(=O)Nc2ccc(S(=O)(=O)N3CCOCC3)cc2)cc1 | -13% | ? | 6 | ? | -12% | ?
O=S(=O)(NCc1ccccc1Cl)c1ccc(N2CCCCS2(=O)=O)cc1 | nt | nt | nt | 16µM* | nt | 21µM*
Cc1ccc(C(C(=O)NCC2CCCO2)N(C(=O)c2snc(C(N)=O)c2N)c2ccc3c(c2)OCCO3)cc1 (centres undefined) | -7% | -18% | -24 | 23µM* | -2% | -86%
CCCCN1C(=O)N(c2ccccc2Cl)C(C)(O)CC1(C)C (centres undefined) | -1% | -18% | 1 | -14% | 3% | ?
CN1C(=O)C(O)(C2OC(C)(C)CCC2=O)c2ccccc21 (centres undefined) | 4% | 18% | 29 | 8.2µM* | 5% | 6.5µM*
O=C(COC(=O)c1c2c(nc3ccccc13)CCCC2)c1cccs1 | -27% | ? | 36 | 29µM* | -23% | ?
O=C(c1ccc2c(c1)N(Cc1c(F)cccc1Cl)C(=O)c1ccccc1S2)N1CCOCC1 | nt | nt | nt | -20% | nt | ?
CS(=O)(=O)N1CCc2cc(-c3csc(NC(=O)C(c4ccccc4)c4ccccc4)n3)ccc21 | 0% | 10% | 16 | 12µM* | ? | ?
COc1ccc(S(=O)(=O)N2CCOC23CCN(S(=O)(=O)c2ccccc2)CC3)cc1 | 9% | 12% | 11 | ? | 17% | ?

Screens deposited in PubChem by National Center for Advancing Translational Sciences (NCATS).
